Compound activity deposited in PubChem BioAssay by National Center for Advancing Translational Sciences (NCATS).
Rab9 promoter act – qHTS Assay for Rab9 Promoter Activators | Huh7 Rab9 promoter-luciferase reporter, luminescence, 24 h | Potency, µM (doses to about 9.22 µM), inactives show at the top dose activation, negative = inhibition, most hits filed as activators | actives 2.8% (n = 320,000); also: % of control where 0% means no effect; nearly all actives have a fitted effect of over 60% in size
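Stable Rab9-luc Huh7, 1500 cells/well, 2 h settle; cmpd in DMSO, 24 h, 37 °C/5% CO2; luciferase reagent 10 min RT; luminescence.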
Luc counter – Counterscreen for Luciferase (Kinase-Glo TM) Inhibition | actives 0.28% (n = 200,000) | Luciferin 4-monooxygenase (Photuris pensylvanica), Q27757 | Potency, µM (series often up to 38.3 µM), inactives show at the top dose activity change, negative = inhibition, actives largely listed as inhibitors | Kinase-Glo luciferase, ATP luminescence, 8 min; also: % is scaled to controls: 0 for no effect and ±100 for the full control effect; nearly all actives have a fitted effect of over 60% in size
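Light output from Kinase-Glo luciferase with luciferin and 10 uM ATP in 50 mM imidazole pH 7.2, KCl, MgCl2, Tween 20, BSA; compound pin-delivered, 8-min ambient incubation, then luminescence read.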
ELG1 genotox – qHTS screen for small molecules that induce genotoxicity in human embryonic kidney (HEK293T) cells expressing luciferase-tagged ELG1; HEK293T ELG1-luciferase reporter, luminescence, 16 h; actives 1.3% (n = 330,000); Potency, µM (series often up to 46 µM), for inactives: top-dose activity change, positive = activation, most hits filed as activators; also: % of control where 0% means no effect; nearly all actives have a fitted effect of over 60% in size
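Luminescence read-out: rising ELG1-luciferase signal, reflecting elevated ELG1 protein under genetic stress, flags genotoxic compounds. Cells were treated for 16 hr at 37 °C before ONE-Glo detection.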
FLuc counter – qHTS profiling assay for firefly luciferase inhibitor/activator using purifed enzyme and Km concentrations of substrates (counterscreen for miR-21 project); AID 588342, 2011; actives 6.9% (n = 360,000); Potency, µM (top dose mostly 57.5 µM), for inactives: top-dose activity change, negative = inhibition, actives largely listed as inhibitors; Luciferin 4-monooxygenase (Photinus pyralis), P08659; purified FLuc, Km substrates, luminescence inhibition;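 also: plate controls were vehicle for no effect and reference inhibitor for full effect; nearly all actives have a fitted effect of over 55% in size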
Target sequence (P08659 whole entry, looked up): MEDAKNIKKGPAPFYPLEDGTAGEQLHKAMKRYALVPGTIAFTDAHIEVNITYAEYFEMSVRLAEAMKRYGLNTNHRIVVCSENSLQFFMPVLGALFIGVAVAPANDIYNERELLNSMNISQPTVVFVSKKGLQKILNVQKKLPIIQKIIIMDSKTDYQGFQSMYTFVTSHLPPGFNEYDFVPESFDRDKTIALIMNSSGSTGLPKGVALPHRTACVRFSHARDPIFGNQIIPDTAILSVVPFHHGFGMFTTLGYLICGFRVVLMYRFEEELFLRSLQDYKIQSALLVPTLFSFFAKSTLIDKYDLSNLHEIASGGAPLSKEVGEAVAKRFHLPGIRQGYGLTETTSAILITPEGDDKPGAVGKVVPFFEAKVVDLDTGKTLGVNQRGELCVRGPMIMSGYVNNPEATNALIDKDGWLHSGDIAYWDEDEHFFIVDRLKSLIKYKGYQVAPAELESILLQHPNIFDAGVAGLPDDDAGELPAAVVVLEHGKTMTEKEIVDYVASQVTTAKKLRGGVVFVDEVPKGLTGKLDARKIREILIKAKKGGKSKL
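Purified P. pyralis luciferase, 10 nM final, with Km-level 10 uM D-luciferin and 10 uM ATP in 50 mM Tris acetate pH 7.5, 10 mM Mg acetate, 0.01% Tween-20, 0.05% BSA; 6-point qHTS titration about 60 µM downward; luminescence read.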
NPC1 promoter act – qHTS Assay for NPC1 Promoter Activators | Huh7 NPC1 promoter luciferase reporter, 24 h | Potency, µM (doses to about 9.22 µM), without a hit: top-dose activation, actives largely listed as activators | actives 2.4% (n = 320,000) | AID 485313, 2010; also: % of control where 0% means no effect; nearly all actives have a fitted effect of over 60% in size
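Stably transfected Huh7 (NPC1 promoter→luciferase), 1500 cells/well in Opti-MEM + 10% FBS, 2 h settle, then compound 24 h at 37 °C. Luminescence after 10 min with Amplite reagent.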
SMN2 splice enh – qHTS Assay for Enhancers of SMN2 Splice Variant Expression; HEK293 SMN2-luciferase splicing reporter, luminescence, 30-36 h; Potency, µM (doses to about 46.1 µM), inactives show at the highest dose activity change, positive = activation, most hits filed as activators; actives 2.8% (n = 210,000); also: % of control where 0% means no effect; nearly all actives have a fitted effect of over 55% in size
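qHTS luciferase splicing reporter: luminescence rises when SMN2 exon 7 is included in transfected HEK293 cells. Compound exposure lasted 30-36 h at 37C, with 4.5 mM final sodium butyrate as control, followed by a ONE-Glo read.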
* marks the source's active call; other numbers are inactive results; ? = inconclusive; / = no result given; [ ] = another dose, or the depositor's remark. An excerpt weighted towards active compounds, which were near 7.5% of everything screened. Calls follow the shape of the dose curve; as a rule, active = well fitted curve in the direction sought with a large enough effect; inconclusive = small, poorly fitted or top-dose-only effect, or another doubt; inactive = no such curve, though single readings can be large; an effect the other way counts as inactive or inconclusive. Potency is read from the fitted curve at half-maximal effect.

SMILES	Rab9 promoter act	Luc counter	ELG1 genotox	FLuc counter	NPC1 promoter act	SMN2 splice enh
CCN(c1ccccc1)c1ncnc2c1cnn2-c1ccccc1	?	1.2%	20.6µM*	19µM*	?	-59.0%
CN(C)c1ccc(C(=O)OCC(=O)NC2CCCCCC2)cc1	0.0%	-0.8%	-7.2%	-2.8%	-4.1%	-5.2%
COc1ccc(-[n+]2c(C)cc(/C=C3\Sc4ccccc4N3C)cc2C)cc1	-48.2%	-2.4%	-15.6%	19µM*	-40.8%	-63.4%
CN1CCC(NC(=O)c2cnn3c2NC(=C2CC2)C=C3C(F)F)CC1	/	/	/	2.7%	/	/
O=C(COC(=O)c1cccs1)NC1CCCC1	-4.0%	/	6.7%	?	-3.3%	/
CC(C)c1ccc2nc3sc(C(=O)N4CCc5ccccc5C4)c(N)c3cc2c1	16.6%	-1.5%	20.7%	16.9µM*	12.9%	15.8%
C=C/C1=C/Cc2ccccc2[C@H](C[N+](=O)[O-])C(C(C)=O)(C(=O)OC)C1 (stereo partly drawn)	/	0.9%	/	/	/	-11.0%
O=c1c2ccccc2nc(-c2ccco2)n1CCc1ccc(O)cc1	5.7%	/	-14.7%	-15.4%	-4.5%	/
Cc1ccc(N=Nc2c(C)[nH]n(C(N)=S)c2=O)cc1	3.16µM*	-1.6%	16.4µM*	2.69µM*	?	17.8µM*
Cc1ccc(S(=O)(=O)Nc2ccc(-c3ccc(N4CCCCCC4)nn3)cc2)c(C)c1	/	/	/	-19.1%	/	/
CC1CCC(NC(=O)C2COc3ccccc3O2)CC1 (stereo not drawn)	20.0%	/	14.6µM*	-4.8%	17.5%	/
Cc1cc(C2=NNC(=NC3CC3)SC2)c(C)n1-c1ccccc1F	-36.8%	11.2µM*	-11.0%	0.213µM*	-23.7%	-92.9%
COc1cc(/C=N\NC(=O)c2cccnc2)ccc1OC(=O)c1ccccc1Cl	2.9%	/	13.8%	10.7µM*	-0.8%	/
COC(=O)c1ccc(OCC(=O)c2ccc(C)c(C)c2)cc1	21.6%	2.4%	3.2%	?	25.9%	18.6%
Cc1cccc(C)c1NC(=O)CN(C)S(=O)(=O)c1ccc2c(c1)n(C)c(=O)c(=O)n2C	/	/	/	0.3%	/	1.6%
COC(=O)N/N=C/c1ccc(Oc2ccccc2)cc1	?	-2.9%	?	15.1µM*	?	11.2µM*
CCOc1cccc(-c2cc(C(=O)N/N=C/c3ccc(OC)c(CN4CCOCC4)c3)c3ccccc3n2)c1	-1.4%	3.1%	-8.2%	6.01µM*	-4.3%	-26.8%
CN(CC(=O)Nc1ccccc1Cl)C(=O)COC(=O)CSc1ccc(Cl)cc1	-2.6%	/	2.4%	-2.6%	-1.0%	/
Clc1c2c(nc3ccccc13)CCC2	2.1%	/	-1.4%	?	-7.5%	/
O=C(Nc1nnc(S(=O)(=O)N2CCCCC2)s1)c1cccc(Br)c1	9.0%	/	-7.0%	-14.0%	1.4%	/
O=C1CN(c2nc(-c3cccnc3)nc3sc4c(c23)CCCC4)CCN1	-3.4%	7.0%	-1.9%	?	-0.3%	?
COc1cccc(CNS(=O)(=O)c2c(C(=O)N3CCC(C)CC3)c(C)n(C)c2C)c1	/	/	/	0.7%	/	/
CCc1ccccc1NC(=O)N1CCN(Cc2nc3ccc(C)cc3o2)CC1	/	/	/	-1.6%	/	/
Nc1nc(N2CCN(c3ccccn3)CC2)nc2ccccc12	3.55µM*	/	?	10.7µM*	?	/
CC(=O)c1ccc(NC(=O)/C=C/c2ccc(C)cc2)cc1	-7.8%	10.5%	10.3%	?	-5.2%	12.4%
SMILES	Rab9 promoter act	Luc counter	ELG1 genotox	FLuc counter	NPC1 promoter act	SMN2 splice enh
O=C(NCc1ccccn1)Nc1cc(Cl)cc(Cl)c1	2.4%	/	-1.3%	1.6%	-1.0%	/
CC(=O)OCCCN1c2ccccc2Nc2nnc(-c3ccccc3)cc21	1.58µM*	-7.1%	?	2.39µM*	1.78µM*	14.1µM*
O=C(O)COc1ccc(-c2nccc(-c3ccccn3)n2)cc1	-2.2%	-18.7%	-3.1%	3.38µM*	-0.4%	-17.8%
Cc1nn(C)cc1S(=O)(=O)Nc1ncccn1	4.1%	/	-7.6%	-2.4%	0.5%	/
COc1cccc2cc(C(=O)NCCc3ccccc3)c(=O)oc12	5.0%	/	?	10.7µM*	4.8%	/
NC(=S)NN=C1c2ccccc2-c2ccccc21	-9.4%	/	-11.7%	-19.8%	-7.9%	/
CCOc1ccc2ccccc2c1/C=N/NC(=O)c1ccncc1	-0.5%	/	9.8%	13.5µM*	-0.4%	/
Cc1ccc(NC(=O)CSc2nc3n[nH]c(C)c3c(=N)n2-c2ccccc2C)cc1C	/	/	/	2.0%	/	/
Cc1ccc(S(=O)(=O)N2CCN(C(=O)c3c(-c4ccccc4)noc3C)CC2)c(C)c1	0.2%	/	-4.3%	2.5%	-3.8%	/
Cc1cc(C)c(NC(=O)CSc2nc3nc(C)cc(C)n3n2)c(C)c1	/	/	/	-5.3%	/	-0.8%
CCOC(=O)c1cc2c(C)n(-c3ccc(C)cc3)c(C)c2ccc1=O	?	3.7%	7.5%	0.379µM*	?	-12.7%
O=C(COC(=O)c1c(F)cccc1Cl)NC1CCCCC1	?	/	?	15.1µM*	?	/
Cc1ccccc1C(=O)Nc1ccc(OCc2cc(=O)n3cccc(C)c3n2)cc1	/	/	/	-4.8%	/	/
Clc1ccc(-n2nnc(-c3cccnc3Cl)n2)cn1	?	/	?	13.5µM*	?	/
O=C(CCC(=O)c1ccc[nH]1)c1ccc(Cl)cc1	1.58µM*	-5.1%	8.2µM*	12µM*	3.16µM*	?
COc1ccc(NC(=O)CC2C(=O)Nc3ccccc3N2CC(=O)N2CCCC2)cc1 (stereo not drawn)	-0.3%	/	2.9%	5.2%	2.0%	/
CCN(Cc1ccccc1)C(=O)CN(c1ccc(OC)cc1)S(=O)(=O)c1c(C)nn(C)c1C	/	/	/	1.3%	/	2.5%
Cc1cc(C)cc(NC(=O)CCC(=O)Nc2nnc(C(C)C)s2)c1	-7.2%	/	?	2.7%	-5.0%	/
CCOc1ccc2nc(N3CCCC(C(=O)NCCCN4CC(C)CC(C)C4)C3)sc2c1 (stereo not drawn)	0.891µM*	/	2.1%[9.26 µM]	?	3.2%	/
COc1ccc2nc(N/C(N)=N/C(=S)Nc3cccc(C)c3)nc(C)c2c1	-4.6%	1.8%	-4.0%	?	-2.8%	-28.8%
CCN(CC)S(=O)(=O)c1cccc(C(=O)OCC(=O)c2ccc3c(c2)OCCO3)c1	1.4%	-2.6%	-1.2%	0.536µM*	-2.0%	-38.1%
COc1ccccc1OCC(=O)Nc1cccc(-c2nc3ccccc3o2)c1	9.6%	-3.1%	-1.6%	7.57µM*	2.1%	5.8%
CSc1ccc(C2Nc3cccc4cccc(c34)N2)cc1	20.2%	/	-1.6%	21.3µM*	?	/
